From PubChem BioAssay come the findings set out here.

The structures appear in SMILES notation. Calls of active or inactive are those of the source.

Experiment [1] in a line: anti-His antibody binders, primary screen, artefact control for SMM control protein annotation, biochemical, small-molecule microarray, 635 nm fluorescence (AID 1128).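 Further: score merges feature fluorescence with signal-to-noise for each printed compound spot.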 Particulars: anti-His Alexa647 antibody binding, higher = more signal.
Experiment [2] relates to Human papillomavirus type 1a E7 protein (residues 1-88). The experiment in a line: HPV1a E7 small-molecule binders, primary screen, biochemical, small-molecule microarray, residues 1-88, 635 nm (AID 1129). The conditions noted are these: small-molecule microarray binding, fluorescence 635 nm; higher = more signal.
For experiment [3], the target named is Focal adhesion kinase 1 (Homo sapiens) (UniProt Q05397). The experiment is described as follows: small-molecule microarray binders of FAK, primary screen, biochemical, 635/667 nm fluorescence, BSA, DTT (AID 1130).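 Further: composite of spot emission at 667 nm and signal to noise over triplicate slides.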 The conditions noted are these: PTK2 binding, 635 nm fluorescence, higher = more signal.
Experiment [4] concerns Fibrinogen (Alexa647-labelled). The experiment in a line: fibrinogen binders on compound microarrays, profiling panel, artefact control for SMM control-protein annotation, biochemical, small-molecule microarray, 635/667 nm fluorescence (AID 1131).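 Further: z-score merges 667 nm fluorescence with per-spot signal-to-noise over triplicate slides.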 The conditions noted are these: fibrinogen-A647 binding fluorescence, higher = more signal.
Experiment [5] has as its target Follistatin (Homo sapiens) (UniProt P19883). The experiment in a line: follistatin binders on small-molecule microarrays, primary screen, biochemical, small-molecule microarray, 635/667 nm fluorescence (AID 1132). Particulars: FST binding, 635 nm fluorescence, higher = more signal.
For experiment [6], the target named is Fibroblast growth factor 2 (Homo sapiens) (UniProt P09038). The experiment in a line: FGF2 binders on small-molecule microarrays, primary screen, biochemical, small-molecule microarray, 635/667 nm fluorescence (AID 1133). The conditions noted are these: small-molecule microarray binding, FGF2, fluorescence 635/667; higher = more signal.
The nature of experiment [7]: mitochondrial membrane potential change in A549 cells, profiling panel, cell-based, JC-1 fluorescence, basal, 24 h, 100 nL (AID 1138).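 Further: A549 lung adenocarcinoma cells under basal conditions with no added stimulus; test concentration not given here.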 Particulars: higher = more signal.
A further experiment concerns Lefty1. The experiment in a line: Lefty1 binders on small-molecule microarrays, primary screen, biochemical, small-molecule microarray, 635/667 nm fluorescence (AID 1139). The conditions noted are these: small-molecule microarray binding, fluorescence 635/667; higher = more signal.
The subject of experiment [8] is wheat germ agglutinin (Triticum aestivum), Alexa647-labelled. The experiment is described as follows: wheat germ agglutinin binders on compound microarrays, profiling panel, artefact control for SMM control-protein annotation, biochemical, small-molecule microarray, 635/667 nm fluorescence (AID 1140).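 Further: score merges 667 nm feature emission with signal to noise over triplicate slides.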 Particulars: WGA-A647 binding, 635 nm fluorescence, higher = more signal.

The target of experiment [9] is Luciferin 4-monooxygenase (Photinus pyralis) (UniProt P08659). The experiment is described as follows: firefly luciferase enzyme inhibitors, primary screen, biochemical, luminescence, purified enzyme, 2006 set (AID 1141).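 Further: cell-free assay with purified firefly luciferase at 100 ng per well in PBS; test concentration not given here.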 The conditions noted are these: SteadyGlo luminescence, 30 min, higher = more signal, called active from +8 up or from −8 down.
Luciferin 4-monooxygenase (Photinus pyralis), sequence (P08659 whole entry, looked up): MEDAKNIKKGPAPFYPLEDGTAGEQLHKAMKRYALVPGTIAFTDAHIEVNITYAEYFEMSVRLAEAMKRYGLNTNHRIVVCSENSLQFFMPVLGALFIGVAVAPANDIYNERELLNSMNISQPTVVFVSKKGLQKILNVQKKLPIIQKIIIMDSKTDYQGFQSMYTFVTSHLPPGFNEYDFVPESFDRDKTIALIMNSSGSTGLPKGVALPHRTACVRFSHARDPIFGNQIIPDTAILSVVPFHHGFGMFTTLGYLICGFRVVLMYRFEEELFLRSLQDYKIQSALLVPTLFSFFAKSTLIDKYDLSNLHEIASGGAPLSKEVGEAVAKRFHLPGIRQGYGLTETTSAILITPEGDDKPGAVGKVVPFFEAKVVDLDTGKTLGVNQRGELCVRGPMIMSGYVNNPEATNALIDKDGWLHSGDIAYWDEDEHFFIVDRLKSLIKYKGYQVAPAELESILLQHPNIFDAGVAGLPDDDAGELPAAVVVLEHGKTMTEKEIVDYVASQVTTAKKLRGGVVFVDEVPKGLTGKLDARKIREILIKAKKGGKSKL

Focal adhesion kinase 1 (Homo sapiens), sequence (Q05397 whole entry, looked up): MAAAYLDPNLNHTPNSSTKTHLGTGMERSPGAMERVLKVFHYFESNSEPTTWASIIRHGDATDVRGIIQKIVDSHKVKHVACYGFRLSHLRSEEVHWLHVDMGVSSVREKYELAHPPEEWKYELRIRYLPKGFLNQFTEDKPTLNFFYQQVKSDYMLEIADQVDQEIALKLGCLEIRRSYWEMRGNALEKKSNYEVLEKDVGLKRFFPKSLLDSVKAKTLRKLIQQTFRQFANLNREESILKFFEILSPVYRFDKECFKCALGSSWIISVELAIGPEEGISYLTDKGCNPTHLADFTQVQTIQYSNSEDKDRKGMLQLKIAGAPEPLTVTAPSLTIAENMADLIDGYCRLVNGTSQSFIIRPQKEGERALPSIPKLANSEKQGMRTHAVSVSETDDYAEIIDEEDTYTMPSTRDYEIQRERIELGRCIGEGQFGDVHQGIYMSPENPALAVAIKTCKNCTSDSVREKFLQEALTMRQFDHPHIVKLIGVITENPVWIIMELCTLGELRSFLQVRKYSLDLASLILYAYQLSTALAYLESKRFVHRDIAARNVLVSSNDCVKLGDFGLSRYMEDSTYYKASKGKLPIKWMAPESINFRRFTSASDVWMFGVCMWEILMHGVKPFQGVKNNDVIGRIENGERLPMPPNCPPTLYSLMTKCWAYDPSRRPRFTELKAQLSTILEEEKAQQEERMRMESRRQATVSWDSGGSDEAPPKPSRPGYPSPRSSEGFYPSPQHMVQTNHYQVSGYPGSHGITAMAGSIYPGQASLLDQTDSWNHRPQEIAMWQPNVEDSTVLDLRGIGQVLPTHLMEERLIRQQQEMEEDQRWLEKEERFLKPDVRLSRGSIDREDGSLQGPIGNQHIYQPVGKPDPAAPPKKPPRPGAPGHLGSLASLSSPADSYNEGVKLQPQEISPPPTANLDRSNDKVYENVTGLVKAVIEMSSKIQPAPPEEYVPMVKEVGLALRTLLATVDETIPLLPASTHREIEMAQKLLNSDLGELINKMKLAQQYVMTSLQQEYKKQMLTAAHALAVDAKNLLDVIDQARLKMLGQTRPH
Follistatin (Homo sapiens), sequence (P19883 whole entry, looked up): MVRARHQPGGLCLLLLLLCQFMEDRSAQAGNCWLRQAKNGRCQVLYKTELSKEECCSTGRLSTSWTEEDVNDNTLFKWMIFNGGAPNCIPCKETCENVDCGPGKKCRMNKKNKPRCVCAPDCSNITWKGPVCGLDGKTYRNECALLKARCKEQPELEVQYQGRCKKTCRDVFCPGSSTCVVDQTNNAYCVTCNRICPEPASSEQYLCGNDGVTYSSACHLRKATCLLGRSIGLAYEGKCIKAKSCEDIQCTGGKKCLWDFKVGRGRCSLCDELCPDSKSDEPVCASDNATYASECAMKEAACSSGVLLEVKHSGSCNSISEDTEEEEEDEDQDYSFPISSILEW
Fibroblast growth factor 2 (Homo sapiens), sequence (P09038 whole entry, looked up): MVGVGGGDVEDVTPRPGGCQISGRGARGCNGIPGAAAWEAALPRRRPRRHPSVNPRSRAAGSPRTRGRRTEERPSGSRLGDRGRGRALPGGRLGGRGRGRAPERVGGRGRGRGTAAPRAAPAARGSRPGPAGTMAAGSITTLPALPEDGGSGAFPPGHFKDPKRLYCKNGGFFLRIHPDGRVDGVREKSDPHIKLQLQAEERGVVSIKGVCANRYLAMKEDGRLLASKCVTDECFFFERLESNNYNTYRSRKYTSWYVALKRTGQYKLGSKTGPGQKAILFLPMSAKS

Take `COCCCNC(=O)[C@@]1(Cc2ccccc2I)c2ccccc2C(=O)N(Cc2ccccc2C(F)(F)F)[C@H]1c1ccc(CO)cc1`: the composite z-score in experiment [1] was 0.611; in [2] it was 0.742; in experiment [3], -0.0483; in experiment [4], 0.0568; in [5] it was 0.672; in [6], -0.742. Further, the composite z-score in the experiment on Lefty1 is -1.15; in experiment [8], -0.107. The z-score in [7] is 0.104; in [9], 0.636 (inactive).

As for `C=C(C(=O)CC[C@@H](OC(=O)c1cccnc1)c1cccc(OCCO)c1)C(C)C`, the composite z-score in experiment [1] was 0.317; in [2] it was -0.4; in experiment [3], -0.896; in experiment [4] it was 0.496; in [5], 0.866; in experiment [6], 1.33. The composite z-score in the experiment on Lefty1 amounted to 1.13; in [8], 0.386. In addition, the results for the z-score in experiment [7] and in experiment [9] were 0.313 and -0.128 (inactive), respectively.

In the case of `COc1ccc([Si](C)(C)[C@@H]2[C@@H](CC(=O)N(CCO)Cc3ccccc3)O[C@]3(C(=O)N(Cc4cccc(I)c4)c4ccccc43)[C@H]2C)cc1`, the composite z-score was 0.853 in [1]; 1.12 in [2]; -0.14 in [3]; 0.604 in [4]; 1.48 in experiment [5]; 1.68 in experiment [6]. Also, the composite z-score was found to be 1.51 in the experiment with Lefty1 and 0.618 in experiment [8]. Further, the z-score in [7] is -0.781; in experiment [9], -0.216 (inactive).

Consider `CC(C)[Si]1(C(C)C)OCc2cc(-c3ccc(-c4ccc(Cl)c(Cl)c4)o3)nc(-c3ccc(Oc4ccccc4)cc3)c21`, for which the composite z-score in experiment [1] was -0.768; in [2] it was -1.88; in [3], -0.0554; in experiment [4], -1.02; in [5] it was -1.21; in [6] it was -1.57. Besides, the composite z-score in the experiment with Lefty1 was -1.34; in experiment [8], -0.0312. Besides, the z-score in experiment [7] was 0.229; in experiment [9], 0.586 (inactive).

Turning to `O=C1C2C=CC(C(O)C3CCCCC3)N(Nc3ccccc3F)C2C(=O)N1c1ccccc1` (stereo not given), the composite z-score in experiment [1] was 1.87; in [2], 1.23; in experiment [3], 1.76; in [4], 1.01; in experiment [5], 1.17; in experiment [6] it was -0.494. The composite z-score in the experiment on Lefty1 came out at 0.168; in [8] it was 0.682. The z-score in [7] was -0.791; in [9], -1.02 (inactive).

Regarding `CCOC(=O)C[C@H]1[C@H](OC(=O)c2ccccc2-c2ccccc2)[C@@H](NC(=O)CC(C)C)c2cc(OCCCO)ccc2N1C(=O)c1ccccc1`, the composite z-score in experiment [1] was -0.229; in experiment [2], 0.0447; in [3], -0.0647; in experiment [4], 0.24; in [5] it was 1.01; in [6] it was 0.583. Further, the composite z-score with Lefty1 is 1.01; in experiment [8] it was -0.0988. Moreover, the z-score in experiment [7] was -0.154; in experiment [9], 0.914 (inactive).

As for `COC(=O)[C@@]1(Cc2ccc(F)cc2)[C@H]2c3cc(C(=O)N(C)C)n(Cc4ccc(C(F)(F)F)nc4)c3C[C@H]2CN1C(=O)c1ccccc1`, the composite z-score in experiment [1] is 1.33; in experiment [2], 1.27; in [3], 1.61; in experiment [4], 1.02; in experiment [5], 1.05; in experiment [6], -0.234. The composite z-score worked out at 0.853 in the experiment on Lefty1 and 0.895 in experiment [8]. The z-score in experiment [7] was 0.453; in [9], 1.57 (inactive).

With `COC(=O)Cn1c(C(=O)N(C)C)cc2c1C[C@H]1CN(C(=O)c3ccccc3)[C@@](Cc3ccccc3)(C(=O)OC)[C@@H]21`, the composite z-score in [1] was 0.733; in [2], 0.278; in experiment [3], 0.499; in experiment [4], -0.254; in [5], -0.253; in [6], 0.179. The composite z-score is -0.0528 in the experiment on Lefty1 and 0.533 in experiment [8]. Moreover, the z-score was 0.553 in experiment [7] and 3.15 (inactive) in experiment [9].

For `C=C[C@@H](CO)NS(=O)(=O)c1ccc(Br)cc1`, the composite z-score in [1] is -0.371; in [2] it was -0.371; in experiment [3], 0.169; in experiment [4], -0.387; in experiment [5], 0.0216; in experiment [6] it was -0.446. In addition, the composite z-score in the experiment on Lefty1 was -0.809; in experiment [8], -0.448. In addition, the z-score was -0.297 in experiment [7] and -1.23 (inactive) in experiment [9].

`C=C(CCCC)/C(=C/C[C@@H](OC(C)=O)c1cccc(OCCO)c1)c1cc(C(=O)OC)ccc1OC`: the composite z-score in [1] is 0.57; in experiment [2], 0.0538; in [3] it was 0.0738; in experiment [4], 0.249; in experiment [5] it was 0.705; in experiment [6] it was 0.0923. Further, the values for the composite z-score (in the experiment with Lefty1; in experiment [8]) were 1.08 and 0.617, respectively. The z-score in experiment [7] is 1.63; in [9], -0.132 (inactive).

On to `Cc1ccc(S(=O)(=O)N2[C@@H](c3ccccc3)C(C(=O)O)=CC[C@H]2c2ccc(F)cc2)cc1`, for which the composite z-score in [1] is 0.686; in experiment [2] it was 1.29; in experiment [3], 0.779; in experiment [4] it was 1.13; in experiment [5] it was 0.164; in experiment [6], -1.34. For the same compound, the composite z-score came to 1.36 in the experiment with Lefty1 and 1.05 in experiment [8]. Also, the values for the z-score in experiment [7] and in experiment [9] were -0.679 and 2.52 (inactive), respectively.

As for `COCCOC(=O)N1C(=O)[C@@]2(c3cc(C#CCNC(N)=O)ccc31)[C@H](C(N)=O)[C@H]1C(=O)O[C@H](c3ccccc3)[C@H](c3ccccc3)N1[C@@H]2c1ccc(O)cc1`, the composite z-score was 1.78 in experiment [1]; -0.767 in experiment [2]; -0.284 in [3]; -0.424 in [4]; 0.994 in experiment [5]; 0.287 in [6]. The composite z-score with Lefty1 is 0.115; in experiment [8] it was -0.113. Further, the z-score is 0.222 in experiment [7] and -2.19 (inactive) in experiment [9].

For `C[N+](C)(C)CCCC[C@@H]1NC(=O)[C@H]2C[C@@H](C(=O)NCCCCCN)[C@@H](c3ccc(O)cc3)N2C1=O`, the composite z-score in experiment [1] came out at 3.32; in [2], 1.21; in [3], 0.599; in experiment [4] it was 1.04; in experiment [5], 1.39; in experiment [6], 1.66. Also, the composite z-score was determined as 1.7 in the experiment with Lefty1 and 1.36 in experiment [8]. Besides, the z-score in experiment [7] was 0.729; in experiment [9], -0.993 (inactive).

For the compound `CC[C@@H](O[Si](C#C[Si](C(C)C)(C(C)C)C(C)C)(C(C)C)C(C)C)c1cn([C@H](C)c2ccccc2)nn1`, the composite z-score in [1] was 0.176; in experiment [2], 0.57; in experiment [3], 0.0506; in experiment [4], -0.0116; in experiment [5] it was 0.548; in [6], 0.335. For the same compound, the composite z-score in the experiment on Lefty1 was 0.573; in [8], 0.094. Besides, the z-score in experiment [7] is -0.213; in experiment [9], -0.268 (inactive).

`NCCCCCCNC(=O)[C@@H]1C[C@@H]2C(=O)NCC(=O)N2[C@@H]1c1cccc(OCCO)c1`: the composite z-score was -0.207 in experiment [1]; 1.23 in experiment [2]; 1.36 in experiment [3]; 0.416 in [4]; 1.46 in [5]; 1.6 in [6]. Moreover, the composite z-score with Lefty1 came out at 1.52; in [8], 0.917. The z-score in [7] was 1.21; in experiment [9] it was -1.66 (inactive).

On to `C=CCNC(=O)[C@H]1[C@@H]2C(=O)O[C@@H](c3ccccc3)[C@@H](c3ccccc3)N2[C@@H](c2ccc(OCCO)cc2)[C@]12C(=O)Nc1ccc(C#Cc3ccc(OC)cc3)cc12`, for which the composite z-score in experiment [1] worked out at 1.38; in [2] it was 1.23; in experiment [3] it was 0.905; in experiment [4], 0.965; in [5], 1.37; in experiment [6], 0.977. Moreover, the composite z-score with Lefty1 came out at 0.811; in experiment [8], 1.14. Also, the z-score in experiment [7] is -1.7; in experiment [9] it was 0.152 (inactive).
